This is a sample that favours compounds with a hit; in the whole collection about 19% have one here.
DT40 TDP1 CPT = qHTS for Inhibitors of human tyrosyl-DNA phosphodiesterase 1 (TDP1): qHTS in cells in presence of CPT. chicken DT40 Tdp1-/-;hTDP1 cells + 20 nM CPT, ATP luminescence, 48 h. Potency, µM (titrated, usually from 46.2 µM), actives largely listed as inhibitors. 12% of 420,000 active; also: nearly all actives have a fitted effect of over 55% in size
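Chicken DT40 Tdp1-/- cells complemented with human TDP1, 400 cells/well, exposed to compounds plus 20 nM camptothecin for at least 48 h at 37 C; viability read as ATP content by CellTiter-Glo luminescence.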
IL-1B inflam inh = qHTS for Inhibitors of Inflammasome Signaling: IL-1-beta AlphaLISA Primary Screen. THP-1 LPS/ATP IL-1B secretion, AlphaLISA, 16 h; hits give low values. activity change, % at 57.5 µM. 4.7% of 360,000 active; in the data active = activity change below about -50%; inconclusive = mostly about -30% to -49%
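Secreted IL-1B measured by AlphaLISA bead assay after 16 h compound exposure of THP-1 cells; compounds (final up to 57.5 uM) added 1 h before LPS (250 ng/mL) and ATP (1.25 mM) stimulation; lower signal means less secretion.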
S-ASM inh = Inhibitors of Secretory Acid Sphingomyelinase (S-ASM): qHTS; AID 504937, 2011; Sphingomyelin phosphodiesterase (Homo sapiens), P17405; 0.006% of 340,000 active; Potency, µM (doses to about 57.5 µM), most hits filed as inhibitors; placental ASM, HMU-PC fluorogenic substrate, 60 min
Target sequence (P17405 47-631 limits assumed): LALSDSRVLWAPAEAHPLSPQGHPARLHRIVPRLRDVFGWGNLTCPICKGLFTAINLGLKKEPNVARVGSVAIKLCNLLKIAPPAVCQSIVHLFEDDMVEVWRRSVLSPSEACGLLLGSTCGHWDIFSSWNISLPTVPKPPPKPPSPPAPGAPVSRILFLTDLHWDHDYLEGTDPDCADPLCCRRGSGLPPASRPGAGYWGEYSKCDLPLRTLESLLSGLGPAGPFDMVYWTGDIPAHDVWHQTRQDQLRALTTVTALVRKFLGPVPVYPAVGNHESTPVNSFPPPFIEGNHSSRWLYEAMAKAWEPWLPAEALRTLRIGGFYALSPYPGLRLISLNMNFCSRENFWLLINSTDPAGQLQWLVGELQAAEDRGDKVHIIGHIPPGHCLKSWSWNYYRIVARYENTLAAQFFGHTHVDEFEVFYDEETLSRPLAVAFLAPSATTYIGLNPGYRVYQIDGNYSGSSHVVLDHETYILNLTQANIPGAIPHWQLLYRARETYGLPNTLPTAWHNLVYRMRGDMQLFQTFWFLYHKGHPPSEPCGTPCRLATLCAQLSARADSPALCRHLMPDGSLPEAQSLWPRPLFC
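Fluorescence read-out (Ex 386 nm, Em 447 nm) after stopping the reaction at pH 10. Enzyme: ASM from human placenta; substrate HMU-PC0, 9 uM final; 60 min, 37 °C. Compound preincubation 10 min, ambient temperature.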
TDP1 cell noCPT = qHTS for Inhibitors of human tyrosyl-DNA phosphodiesterase 1 (TDP1): qHTS in cells in absence of CPT; DT40 Tdp1-/- hTDP1 cells, no CPT, ATP luminescence, 48 h; Potency, µM (highest dose often 46.2 µM), actives largely listed as inhibitors; 15% of 420,000 active; AID 686978, 2013; also: nearly all actives have a fitted effect of over 55% in size
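Growth kinetics read by CellTiter-Glo luminescence after ≥48 hr at 37 °C. Cells: DT40 Tdp1-/- stably carrying human TDP1, 400 per well, compound exposure in the absence of CPT (DMSO vehicle).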
TGFb inhibitor = qHTS for Inhibitors of TGF-b; HepG2 CAGA-GFP TGF-b/SMAD3 reporter, GFP fluorescence, 18 h; TGF-beta stimulated, 500 pg/mL final; Potency, µM (titrated, usually from 46.1 µM), hits mostly inhibitors; 1.2% of 410,000 active; AID 588855, 2011; also: nearly all actives have a fitted effect of over 65% in size
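GFP signal (ex488/em500-530) from TGF-beta-stimulated HEPG2 CAGA-GFP cells, 500 pg/mL final, 18 h at 37 degrees C in DMEM plus 1% FBS, normalized to unstimulated and DMSO-stimulated controls.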
HepG2 tox = qHTS for Inhibitors of TGF-b: Cytotox Counterscreen | HepG2 CAGA-GFP viability, ATP luminescence, 18 h | Potency, µM (series often up to 46.1 µM), actives largely listed as cytotoxic | 0.76% of 410,000 active | AID 588856, 2011
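HepG2 CAGA-GFP cells (1000/well, DMEM with 1% FBS) received compound, then TGF-beta at 500 pg/mL final, and were incubated 18 hours at 37 degrees C. Viability was read by CellTiter-Glo luminescence. Media-only wells were set as complete cell-killing and DMSO as no toxicity.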
Hits are given with their value; 0 = inactive; ? = inconclusive; - = not tested or not shown. Unless noted, calls follow the shape of the dose curve; as a rule, active = well fitted curve in the direction sought with a large enough effect; inconclusive = small, poorly fitted or top-dose-only effect, or another doubt; inactive = no such curve, though single readings can be large; an effect the other way counts as inactive or inconclusive.

SMILES	DT40 TDP1 CPT	IL-1B inflam inh	S-ASM inh	TDP1 cell noCPT	TGFb inhibitor	HepG2 tox
CN(C)C(=O)C(Sc1ccc(S(=O)(=O)N2CCCC2)cn1)c1ccccc1 (stereo not drawn)	?	0	0	?	0	0
CCOc1ccc2c(c1)c1nnc(SCC(=O)N3CCC(C)CC3)nc1n2C	?	?	0	?	?	0
COc1cccc(CN2Cc3cccc4c3[C@H](C=CC4)CC2=O)c1	?	-	-	?	0	0
CCOC(=O)c1c(C)sc(-c2c(-c3ccc(OC)c(F)c3)[nH]c3c2c(=O)[nH]c(=O)n3C)c1O	16.4µM	-	-	16.4µM	0	0
CN(c1ccc(OCC(=O)NC2CCC(O)CC2)cc1)S(=O)(=O)c1ccc(Cl)cc1 (stereo not drawn)	?	0	0	13µM	0	0
Cc1ccc(-c2nc3nc(C)cc(N4CCN(c5cccc(C)c5)C(C)C4)n3n2)cc1 (stereo not drawn)	0	-	-	?	0	0
CCCCCCCCC[n+]1cccc2c3ccccc3ccc21	0.58µM	0	0	0.46µM	1.8µM	16µM
CCCCCn1nnnc1-c1nc2cc(C)c(C)cc2[nH]c1=O	?	0	-	?	-	-
COc1ccc2c(c1)CC/C(=C\c1ccc(OC)c(Cn3nc(C)cc3C)c1)C2=O	16µM	0	0	18µM	0	0
COc1ccc(C(=O)Nc2oc(-c3ccccc3)c(-c3ccccc3)c2C#N)cc1	?	?	0	?	0	0
Cc1cccc(NC(=O)c2ccc(N3CCCCC3)c([N+](=O)[O-])c2)n1	?	0	0	13µM	0	0
COc1ccccc1OCC(=O)N(Cc1nc(-c2ccccc2)no1)C(C)C	0	-59	0	?	0	0
COc1cc(NC(=O)c2ccccc2Cl)c(OC)cc1NC(=O)CN1CCOCC1	?	-74	0	?	0	0
CN(C)c1ccc(Nc2nc3ccccc3n3nnnc23)cc1	?	-	-	23µM	?	0
CCOC(=O)CSc1nc2sc3c(c2c(=O)n1-c1ccc(C)cc1)CCN(C)C3	?	0	0	0	0	0
COc1ccc(/C=C\c2onc(C)c2S(=O)(=O)N2CCC(C(=O)Nc3ccc(C)cc3C)CC2)cc1	?	-	-	?	0	0
O=C(NC1CCS(=O)(=O)C1)Oc1ccccc1 (stereo not drawn)	?	0	0	25.9µM	0	0
C#CCOCCOCCOCCNc1nc(N2CCN(C(=O)[C@H](CCC(=O)O)n3cc(CN)nn3)CC2)nc(N2CCN(C(=O)[C@H](CCCCN)n3cc([C@@H](N)CC(N)=O)nn3)CC2)n1	0	0	0	0	0	0
Cc1c(NC(=O)c2ccc(S(=O)(=O)N(C)C)cc2)cccc1-n1cnnn1	0	0	0	?	0	0
Cc1sc2ncn(CC(=O)NCCCN3CC(C)CC(C)C3)c(=O)c2c1S(=O)(=O)N1CC(C)CC(C)C1 (stereo not drawn)	18.4µM	0	0	?	0	0
Cc1nn(-c2ccccc2)c(OC(=O)C(C)C)c1Sc1ccccc1	0	-	-	?	0	0
CCOC(=O)N1CCC(NC(=O)c2ccc3c(c2)N(Cc2ccc(F)cc2)C(=O)c2ccccc2S3(=O)=O)CC1	?	-	-	?	-	0
O=P(c1ccccc1)(c1ccccc1)c1cc(Br)cc(Br)c1OCCO	0	-56	0	?	0	0
O=C(C1Cc2ccccc2CN1S(=O)(=O)c1ccccc1[N+](=O)[O-])N1CCOCC1 (stereo not drawn)	21µM	0	0	?	0	0
CCCCSc1nc2sc3c(c2c(=O)n1-c1ccc(C)cc1)CCN(C)C3	16µM	?	0	15µM	?	0
SMILES	DT40 TDP1 CPT	IL-1B inflam inh	S-ASM inh	TDP1 cell noCPT	TGFb inhibitor	HepG2 tox
Cc1nc2ccc(C(=O)Nc3ccc4c(c3)OCC(=O)N4)cn2c1N(C)C(=O)CCc1ccccc1	?	0	-	18µM	0	0
CC(Sc1nc(C(C)(C)C)cc(-c2ccccc2)c1C#N)C(=O)Nc1ccccc1 (stereo not drawn)	?	0	0	29.1µM	?	0
Cc1cc(C(=O)CN2C(=O)CN(C)C2=O)c(C)n1-c1cccc(S(=O)(=O)N2CCOCC2)c1	0	0	0	4.61µM	0	0
CC(C)(C)OC(=O)NCCCC[C@H](NC(=O)c1nc[nH]c1C(=O)NCc1ccc(CNC(=O)OC(C)(C)C)cc1)C(=O)OC(C)(C)C	?	0	0	16µM	?	0
O=C(/C=C/c1ccc2ccccc2n1)c1cc(Br)ccc1O	12µM	0	0	?	0	0
COc1ccc(NC(=O)CN2C(=O)NC(C)(c3ccc4c(c3)OCCO4)C2=O)cc1S(N)(=O)=O (stereo not drawn)	?	0	0	0	0	0
CCOCCCNc1nc2c(S(=O)(=O)c3ccc(CC)cc3)nnn2c2ccc(Cl)cc12	?	-	-	?	0	0
NC1=NC[C@H](c2ccccc2)N1CCc1cccc(F)c1	16µM	0	0	13µM	0	0
COc1cccc(CNC(=O)C2CCN(C(=O)N3CCOc4ccc(Cl)cc43)CC2)c1OC	?	-	-	21µM	0	0
CCOC(=O)Cc1ccc(NC(=O)N2CCOc3ccc(C)cc32)cc1	?	-	-	?	?	0
O=C(Cn1ncc2c([nH]c3ccccc32)c1=O)Nc1cc(F)ccc1F	0	-	-	0	0	0
Cc1c(C(=O)Nc2ccc(F)cc2)nnn1-c1cccc(C(F)(F)F)c1	7.3µM	0	0	9.2µM	0	0
CCOc1ccc(S(=O)(=O)Nc2ccc3oc(C)c(C(=O)OC(C)C)c3c2)cc1	-	-	-	-	?	0
CCOc1ccc(C2=NC(c3cccs3)=Nc3ccc(C(C)C)cc3N2)cc1	?	-	-	?	0	0
COc1ccc(S(=O)(=O)NCc2cccnc2)c(Cl)c1Cl	0	0	-	0	0	0
CC1CCC/C(=C\Nc2ccc(O)cc2)C1=O (stereo not drawn)	21µM	?	0	?	0	0
CC1CCCC(NC(=O)NC(=O)COC(=O)c2ccc(O)cc2O)C1C (stereo not drawn)	?	0	0	?	?	0
COc1cc(OC)c(OC)cc1/C=N/Nc1nc2ccccc2[nH]1	0	0	0	0	0	0
CC1CCN(c2nc3c(c(=O)n(C)c(=O)n3C)n2CCSc2ncccn2)CC1	?	0	0	?	0	0
COc1ccc(CN2C(=O)C(NC(=O)c3ccc(C)cc3)(C(F)(F)F)N=C2c2ccccc2)cc1 (stereo not drawn)	23µM	-	-	23µM	?	0

Compound activity (PubChem BioAssay)
